Reference: PubChem BioAssay
Activity calls are given as the source filed them.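 How the source made its calls, unless noted: active means inhibition above 20% together with a positive visual image hit; inconclusive means visual image hit but inhibition not above 20%; inactive means no visual image hit.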

Columns and labels:
[1] = inhibitors of TNFa-induced NFkB p65 translocation, primary screen, imaging, HUVEC, MLSMR starter and 10KST1 sets (AID 438); conditions: HUVEC TNFa-induced p65 nuclear translocation; cell count: measured here: nuclei count (cytotoxicity indicator), at 2.08 µM; inhibition: at 2 µM, stronger effect = higher value, 0% TNFa-plus-vehicle, 100% no-TNFa wells;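 further: compound added about 3h40 before a 20 min TNFalpha stimulation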;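 on inhibition: signal is the nuclear over cytoplasmic p65 intensity ratio per well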
[2] = reduction of polyQ htt aggregates in cells – imaging, exon1htt(103Q)mCFP cells, high-content imaging, primary screen (AID 483;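 active means visual image review flags a hit and inhibition of aggregation exceeds 20%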;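 further: compound exposure lasted 3 days before fixation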;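 on nuclei count: percent of the per-plate median nuclei count of sample wells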); conditions: exon1htt(103Q)mCFP cell line, aggregate imaging, at 2 µM; inhibition of aggregation: stronger effect = higher value; nuclei count: measured here: cell count, toxicity
[3] = endothelial E-selectin expression blockers – imaging, HUVEC, immunofluorescence, MLSMR starter and 10KST1 sets, primary screen (AID 487;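 active means visually confirmed hit in the image check and inhibition above 20%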;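 on inhibition: signal is fraction of cell area covered by stained E-selectin grains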;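 on nuclei count: 100% = median nuclei count of all wells on the same plate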); conditions: HUVEC TNFalpha-induced E-selectin immunofluorescence imaging, at 2 µM; inhibition: stronger effect = higher value; nuclei count: measured here: cell number, toxicity
[4] = molecular target: Voltage-gated potassium channel subunit beta-2 (Rattus norvegicus) (UniProt P62483); experiment: inhibitors of rat Kvbeta2 reductase activity – biochemical, NADPH fluorescence, primary screen (AID 622;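 active means fluorescence slope higher than the sample average by over 3 SD, cut at about -0.22 in these data, passing the limit was not always enough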;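 further: slope of raw intensity against log time taken from 70 to 1610 s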); conditions: recombinant KvBeta, 4-cyanobenzaldehyde reduction, at 10 µM, stronger effect = higher value
Sequence of Voltage-gated potassium channel subunit beta-2 (Rattus norvegicus) (P62483 whole entry, looked up): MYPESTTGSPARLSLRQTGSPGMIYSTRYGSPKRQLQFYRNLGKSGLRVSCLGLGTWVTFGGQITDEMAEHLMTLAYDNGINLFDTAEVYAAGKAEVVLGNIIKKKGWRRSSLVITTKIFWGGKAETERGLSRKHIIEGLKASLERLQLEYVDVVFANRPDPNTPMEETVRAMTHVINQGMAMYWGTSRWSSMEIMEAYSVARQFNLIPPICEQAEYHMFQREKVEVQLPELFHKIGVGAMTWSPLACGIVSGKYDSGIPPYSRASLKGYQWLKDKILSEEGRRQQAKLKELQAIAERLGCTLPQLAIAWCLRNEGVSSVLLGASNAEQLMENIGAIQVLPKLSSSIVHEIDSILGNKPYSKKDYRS

[5] = molecular target: Voltage-gated potassium channel subunit beta-2 (Rattus norvegicus) (UniProt P62483); experiment: enhancers of rat Kvbeta2 NADPH turnover – biochemical, NADPH fluorescence, primary screen (AID 623;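 active means NADPH fluorescence slope more negative than the mean of all samples by about 3 SD, 99.7% confidence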;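 further: fluorescence intensity change per second fitted from 20 to 320 s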); conditions: Recombinant KvBeta, NADPH fluorescence decrease slope, 10 min; at 10 µM; stronger effect = lower value
[6] = molecular target: Alpha-2C adrenergic receptor (Homo sapiens) (UniProt P18825); experiment: compounds altering alpha2C-coupled GIRK flux – cell-based, HEK293 alpha2C/GIRK1/2, thallium flux, primary screen (AID 624;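 active means fluorescence slope after compound addition differing from the mean of all screened samples at 99.7% confidence, in either direction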;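 further: slope of fluorescence ratio to pre-addition baseline per second over 15 to 24 s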); conditions: thallium flux BTC fluorescence, at 10 µM, actives lie on both sides
Sequence of Alpha-2C adrenergic receptor (Homo sapiens) (P18825 whole entry, looked up): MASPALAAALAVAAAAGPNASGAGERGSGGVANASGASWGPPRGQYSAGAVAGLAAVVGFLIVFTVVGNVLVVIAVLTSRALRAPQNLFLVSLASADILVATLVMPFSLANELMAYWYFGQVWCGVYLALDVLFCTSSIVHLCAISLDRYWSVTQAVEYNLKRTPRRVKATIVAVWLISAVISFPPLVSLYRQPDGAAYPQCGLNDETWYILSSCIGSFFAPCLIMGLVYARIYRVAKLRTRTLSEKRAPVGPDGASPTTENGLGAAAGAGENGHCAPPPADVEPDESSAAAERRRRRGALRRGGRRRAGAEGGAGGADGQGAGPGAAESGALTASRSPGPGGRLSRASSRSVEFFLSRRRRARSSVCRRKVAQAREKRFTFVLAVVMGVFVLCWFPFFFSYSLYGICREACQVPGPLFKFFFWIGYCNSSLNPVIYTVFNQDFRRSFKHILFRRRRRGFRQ

[7] = blockers of RIG-like receptor reporter activation – cell-based, Sendai virus stimulus, luciferase, 10K MLSCN set, TLR/RLR signaling modifier project, primary screen (AID 602276;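 active means inhibition at or above 50% at 10 µM; inactive means inhibition below 50%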;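 further: firefly luciferase from ISG56 promoter only with Renilla not read in this screen; 0% = Sendai virus plus DMSO and 100% = medium plus DMSO without virus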); conditions: HEK293 RL24 IRF3 luciferase reporter, at 10 µM, stronger effect = higher value
[8] = TLR3 IRF3 reporter activation blockers – cell-based, poly I:C stimulus, luciferase, 10K MLSCN set, primary screen (AID 602277;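 active means inhibition of the reporter signal at or above 50%; inactive means inhibition below 50%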); conditions: HEK293-TLR3 RL24 IRF3 luciferase reporter, at 10 µM, stronger effect = higher value

Compound | cell count [1] | inhibition [1] | inhibition of aggregation [2] | nuclei count [2] [%] | inhibition [3] | nuclei count [3] [%] | fluorescence slope [4] | NADPH fluorescence slope [5] | slope [6] | inhibition [7] | inhibition [8]
COc1cc(C(=O)Nc2cccc(-c3nncn3C)c2)cc(OC)c1OC | 416 | 7.6% (inactive) | 22.2% (inactive) | 76.5 | -52.3% (inactive) | 102 | -0.303 (inactive) | -2.8e-05 (inactive) | 0.00614 (inactive) | 14.3% (inactive) | 14.5% (inactive)
COc1cc(NC2=CC(=O)CC(C)(C)C2)cc(OC)c1 | 346 | 7.5% (inactive) | -8.1% (inactive) | 110 | -3.1% (inactive) | 103 | -0.373 (inactive) | 6.9e-06 (inactive) | 0.00551 (inactive) | -4.89% (inactive) | -12.1% (inactive)
O=C(NCCN1CCCCCC1)c1ccc(CS(=O)(=O)c2ccc(Br)cc2)o1 | 591 | -0.5% (inactive) | -28.3% (inactive) | 98.6 | -63.4% (inactive) | 103 | -0.445 (inactive) | 1.2e-05 (inactive) | 0.00438 (inactive) | -15.7% (inactive) | 16.4% (inactive)
O=C1C(C=NCCCn2ccnc2)=C(O)c2ccccc21 | 422 | 5.8% (inactive) | -8.1% (inactive) | 104 | -50.8% (inactive) | 113 | -0.589 (inactive) | -2.7e-05 (inactive) | 0.0063 (inactive) | 9.44% (inactive) | 37.1% (inactive)
Clc1ccc(OCc2nc(-c3ccccn3)no2)c(Br)c1 | 814 | 1.8% (inactive) | 4.2% (inactive) | 95 | -1.9% (inactive) | 121 | -0.595 (inactive) | -8.6e-06 (inactive) | 0.00567 (inactive) | -31.1% (inactive) | -134% (inactive)
Cc1[nH]nc2c1C(=O)CCC2 | 639 | 10.7% (inactive) | 27.4% (inactive) | 96.1 | 14.9% (inactive) | 95.1 | -0.366 (inactive) | -3.1e-05 (inactive) | 0.00524 (inactive) | -1.33% (inactive) | 0.12% (inactive)
Cn1c(SCc2c(F)cccc2Cl)nnc1-c1cccs1 | 662 | 9.6% (inactive) | -11.9% (inactive) | 25.4 | -9.9% (inactive) | 115 | -0.445 (inactive) | -2.8e-05 (inactive) | 0.00484 (inactive) | -93.7% (inactive) | -167% (inactive)
COc1cc(NS(=O)(=O)N2CCCC2)cc(OC)c1OC | 712 | 0.7% (inactive) | 9% (inactive) | 95.3 | -115% (inactive) | 128 | -0.498 (inactive) | -1.9e-05 (inactive) | 0.00502 (inactive) | 7.48% (inactive) | 16.9% (inactive)
O=C(CCn1cccc1)N1CCc2ccccc21 | 281 | 6.5% (inactive) | -5.2% (inactive) | 108 | -12% (inactive) | 106 | -0.554 (inactive) | 2e-05 (inactive) | 0.00578 (inactive) | -13.2% (inactive) | -44.8% (inactive)
O=C1CC(N2CCOCC2)C(=O)N1c1ccccc1Cl (stereo not drawn) | 386 | -0.6% (inactive) | 13.9% (inactive) | 96.9 | -25.3% (inactive) | 128 | -0.338 (inactive) | 1.7e-05 (inactive) | 0.00688 (inactive) | 9.93% (inactive) | 18% (inactive)
CN1C(=O)CC(N2CCC(C(N)=O)(N3CCCCC3)CC2)C1=O (stereo not drawn) | 540 | 5.4% (inactive) | -7.1% (inactive) | 111 | 10.3% (inactive) | 117 | -0.593 (inactive) | -4.9e-05 (inactive) | 0.00424 (inactive) | 15% (inactive) | 16.9% (inactive)
O=C(Nn1cnnc1)C1Cc2ccccc2CN1S(=O)(=O)c1ccc(F)cc1 (stereo not drawn) | 326 | -6.7% (inactive) | 7.4% (inactive) | 95.2 | 0.9% (inactive) | 95.6 | -0.481 (inactive) | -2.7e-05 (inactive) | 0.00658 (inactive) | 14.1% (inactive) | 24.9% (inactive)
S=c1[nH]nc(Cc2ccccc2)n1-c1ccccc1 | 664 | -5.5% (inactive) | -9.4% (inactive) | 111 | 14.9% (inactive) | 106 | -0.367 (inactive) | -3.9e-05 (inactive) | 0.00525 (inactive) | 9.34% (inactive) | 20.2% (inactive)
CCCCN(C)C(=O)c1cn(C)c2ccc(S(=O)(=O)N(C)C)cc2c1=O | 559 | -5.1% (inactive) | 15.7% (inactive) | 76.4 | 39.3% (inactive) | 105 | -0.6 (inactive) | -3.3e-05 (inactive) | 0.00635 (inactive) | 6.56% (inactive) | 27.1% (inactive)
Cc1ccc(NC(=O)c2ccccc2F)nc1 | 336 | -8.1% (inactive) | 0.7% (inactive) | 123 | -16.4% (inactive) | 111 | -0.374 (inactive) | -6.3e-05 (inactive) | 0.00526 (inactive) | -16.7% (inactive) | -41.6% (inactive)
CCC(=O)Nc1c(C#N)c2nc3ccccc3nc2n1-c1ccccc1C | 311 | -1.9% (inactive) | 11.4% (inactive) | 83.9 | -20.8% (inactive) | 95.9 | -0.0512 (inactive) | 7.8e-06 (inactive) | 0.00349 (inactive) | 12.6% (inactive) | 21.8% (inactive)
CN=C(Nc1ccc2c(c1)OCO2)SC1CC(=O)N(c2ccccc2)C1=O (stereo not drawn) | 699 | 11% (inactive) | 6.4% (inactive) | 95.4 | 7.9% (inactive) | 112 | -0.381 (inactive) | -3.2e-05 (inactive) | 0.00557 (inactive) | 10% (inactive) | 17.2% (inactive)
O=C1N(c2ccccc2)C2CS(=O)(=O)CC2N1c1ccc(Br)cc1 (stereo not drawn) | 566 | -12.3% (inactive) | 4% (inactive) | 88.5 | -32.1% (inactive) | 127 | -0.432 (inactive) | -1.5e-05 (inactive) | 0.00616 (inactive) | 6.69% (inactive) | 17.5% (inactive)
Cc1cc(C)c(NC(=O)Cn2cc3c(n2)CCCC3)c(C)c1 | 738 | -7.9% (inactive) | -4.1% (inactive) | 76.3 | -1.2% (inactive) | 110 | -0.515 (inactive) | -2e-05 (inactive) | 0.00662 (inactive) | 26.1% (inactive) | 11.6% (inactive)
CC(C)CC1NC(=O)N(CC(=O)N2CCN(S(=O)(=O)c3ccc(Cl)cc3)CC2)C1=O (stereo not drawn) | 716 | 4% (inactive) | 11.8% (inactive) | 93 | -35.6% (inactive) | 76.3 | -0.416 (inactive) | 4.2e-06 (inactive) | 0.00417 (inactive) | 15.2% (inactive) | -5.28% (inactive)
Nc1sccc1C(=O)c1ccc(Cl)cc1 | 403 | 0% (inactive) | 7.1% (inactive) | 92 | -146% (inactive) | 103 | -0.44 (inactive) | -2.6e-05 (inactive) | 0.00277 (inactive) | 2.24% (inactive) | 0.658% (inactive)
C/C=C/Cn1c(SCCCc2ccccc2)nc2c1c(=O)[nH]c(=O)n2C | 658 | -6.4% (inactive) | -13.8% (inactive) | 101 | -13.9% (inactive) | 102 | -0.517 (inactive) | -1.9e-05 (inactive) | 0.00629 (inactive) | 1.4% (inactive) | 5.27% (inactive)
CC(=O)N1CCN(Cc2ccc(Br)s2)CC1 | 362 | -3.4% (inactive) | 2% (inactive) | 114 | -10.6% (inactive) | 106 | -0.442 (inactive) | -1.9e-05 (inactive) | 0.00639 (inactive) | 13.6% (inactive) | 20.9% (inactive)
CNc1nnc(-c2cccc(N(C)C)c2)s1 | 742 | -5.1% (inactive) | -2.3% (inactive) | 102 | -67.7% (inactive) | 91.1 | -0.135 (active) | -7.2e-06 (inactive) | 0.00491 (inactive) | -27.7% (inactive) | -96.6% (inactive)
c1cn(C23CC4CC(CC(C4)C2)C3)cn1 | 362 | 0.8% (inactive) | -9.2% (inactive) | 108 | 45.7% (inactive) | 110 | -0.489 (inactive) | -5.6e-05 (inactive) | 0.00411 (inactive) | 11.8% (inactive) | 16.7% (inactive)
O=C1C(Cl)=C(NCC2CCCO2)C(=O)N1CCc1ccccc1 (stereo not drawn) | 711 | -10% (inactive) | 9.2% (inactive) | 102 | 27.8% (inactive) | 107 | -0.448 (inactive) | 1.5e-05 (inactive) | 0.00576 (inactive) | -53.6% (inactive) | -108% (inactive)
O=S(=O)(NC1CCCC1)c1ccc(S(=O)(=O)N2CCc3ccccc32)cc1 | 395 | 0% (inactive) | 8.6% (inactive) | 102 | -13.9% (inactive) | 97.5 | -0.589 (inactive) | -1.9e-05 (inactive) | 0.00513 (inactive) | 5.42% (inactive) | -11.7% (inactive)
COc1cccc(NC(=O)COC(=O)c2cccnc2)c1 | 354 | -1.6% (inactive) | -3.6% (inactive) | 105 | -15.5% (inactive) | 108 | -0.503 (inactive) | -6.6e-05 (inactive) | 0.0053 (inactive) | 20.2% (inactive) | 19.2% (inactive)
